# An excerpt weighted towards active compounds, which were near 3.6% of everything screened.
# Anthrax LF prot – inhibitors of Bacillus anthracis lethal factor protease. actives 0.12% (n = 360,000). inhibition, % at 10 µM. multiplex microsphere protease cleavage assay, LF. P15917; further: plate controls were buffer without enzyme for full effect and enzyme alone for no effect
# MazEF act – MazEF (E. coli) toxin RNase activation; P0AE70; FAM/BHQ RNA-DNA oligo cleavage fluorescence, 5 h; activation, % at 20 µM; actives 0.32% (n = 350,000); AID 504720; in the data active means activation above about 50%
# Target sequence (P0AE70 whole entry, looked up): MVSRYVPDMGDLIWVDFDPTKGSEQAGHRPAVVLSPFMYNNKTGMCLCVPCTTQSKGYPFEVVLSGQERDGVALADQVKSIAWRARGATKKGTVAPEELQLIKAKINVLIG
# Autofluor counter – compound fluorescence in toxin protease inhibitor counterscreen; compound autofluorescence counterscreen, microsphere flow cytometry; stronger effect = higher value; fluorescence intensity (no concentration beside the values); actives 3.1% (n = 360,000); AID 624483; in the data active means fluorescence intensity above about 16000; inconclusive means no clear call, values can overlap the other calls
# BoNT-A LC inh2 – BoNT A light chain protease inhibition. inhibition, % at 10 µM. multiplex microsphere protease substrate cleavage, flow cytometry. actives 0.17% (n = 360,000). AID 588499; further: plate controls were buffer without enzyme for full effect and enzyme alone for no effect
# BoNT-F LC inh – blocks Botulinum neurotoxin F light chain protease; Multiplex microsphere protease cleavage assay, flow cytometry; inhibition, % at 10 µM; actives 0.22% (n = 360,000); AID 588497; in the data active means inhibition above about 35%, passing the limit was not always enough; inconclusive means no clear call, values can overlap the other calls; further: plate controls were buffer without enzyme for full effect and enzyme alone for no effect
# Active calls of the source: *; u = inconclusive; x = not tested or not shown. Unless noted, no stated cut-off is given here; in the data, active means inhibition above about 30%; inconclusive means no clear call, values can overlap the other calls; inactive means below that.
SMILES,Anthrax LF prot,MazEF act,Autofluor counter,BoNT-A LC inh2,BoNT-F LC inh
CC(=O)c1ccc(OCC(=O)Nc2nnc(C3CC3)s2)cc1,3,1,4000,0,4
CC1CCCN(S(=O)(=O)c2ccc(S(=O)(=O)N3CCCN(Cc4ccccc4)C3)cc2)C1 (configuration not stated),-5,-11,10633,1,5
O=C1C2CC=CCC2C(=O)N1c1ncn[nH]1 (configuration not stated),-3,5,16218*,0,2
COc1ccc(Cn2c(=N)c(C(=O)NC3CCCCC3)cc3c(=O)n4ccccc4nc32)cc1,10,-37,5088,8,7
Cc1cc(NC(=O)COC(=O)c2cccc(OCc3ccccc3)c2)no1,0,-4,20597*,-1,-2
COc1ccccc1N1CCN(CC(=O)Nc2ccc(Cl)c(C(F)(F)F)c2)CC1,-6,-15,16616*,-2,-7
O=C(OCCN1C(=O)c2cccc3c(N4CCOCC4)ccc(c23)C1=O)c1ccccc1Cl,15,-728,3728,37*,8
O=c1onc(-c2ccc(Cl)cc2Cl)n1-c1cccnc1,-11,1,4363,2,u
COc1cccc(C2=CC(c3ccccc3)n3nnnc3N2)c1 (configuration not stated),0,17,8035,0,-5
Cc1ccc(C(=O)N2CCCC(Nc3cccc(F)c3)C2)cc1N1CCNC1=O (configuration not stated),2,6,4165,2,4
Cc1ccc(C)c(N(C(=O)Cn2nnc(-c3cccs3)n2)C(C(=O)NC2CCCC2)c2ccncc2)c1 (configuration not stated),-4,-1,24211*,-1,-4
CCCCn1cnc2cc(NCc3ccncc3)ccc21,0,2,19414*,4,4
CCn1c(=O)[nH]c2cc(C(=O)N3CCN(c4ccccc4)CC3)ccc2c1=O,-6,0,22918*,u,0
CCCCC1CCC(C(=O)Nc2ccccc2N2CCOCC2)CC1 (configuration not stated),2,6,u,-1,-18
CCOc1ccc(S(=O)(=O)N2CCN(S(=O)(=O)c3ccc(OCC)cc3)C(C)C2)cc1 (configuration not stated),-5,-3,17504*,-2,-2
CCN(CC)C(=O)CSc1nc2cc3c(cc2c(=O)n1CCCC(=O)NCc1ccc(OC)cc1)OCO3,1,7,3718,0,-6
Cc1ccc(C)c(/C=C2\N=C(c3ccccc3F)OC2=O)c1,6,9,3685,0,-12
Cn1c(CN2CCCCC2)nc2cc(NC(=O)c3ccc(Cl)cc3)ccc21,2,0,20694*,5,5
CCCn1c2ccccc2c2nnc(SCC(=O)OC)nc21,-5,-2,20508*,5,6
COc1ccc(C2=Nn3c(nnc3-c3ccco3)SC2)cc1,-5,-4,17209*,-3,-9
O=C(NC1CCCCC1)N1CCN(C2CCCCC2)CC1,-4,-21,23605*,-1,-3
CCn1c(Cc2ccccc2)nnc1SCC(=O)OC(C)C,3,-1,21705*,7,7
CN1C(=O)c2ccccc2Sc2ccc(C(=O)N3CCC4(CC3)OCCO4)cc21,-4,1,19800*,3,2
COc1ccccc1OCC(=O)NCc1ccco1,-11,-3,10212,0,1
COC(=O)CC/C(C)=N\Nc1ccc([N+](=O)[O-])cc1[N+](=O)[O-],0,1,21329*,-1,0
SMILES,Anthrax LF prot,MazEF act,Autofluor counter,BoNT-A LC inh2,BoNT-F LC inh
CCOc1ccccc1N=Nc1c(C)[nH]n(C(N)=S)c1=O,-1,-17,3759,3,56*
CC1=C(C(=O)Nc2ccccc2)C(c2cccc([N+](=O)[O-])c2)Nc2nc3ccccc3n21 (configuration not stated),-2,10,23880*,-3,-3
Nc1c(N=O)c(=O)[nH]c(=O)n1-c1ccccc1,1,0,4218,0,u
C[C@@H]1CN[C@H](CCO)/C1=C\c1ccccc1,-4,5,3156,0,-4
C[C@@H]1CN([C@H](C)CO)C(=O)c2cc(Br)cnc2O[C@@H]1CN(C)C(=O)Nc1cccc(F)c1,-1,4,2905,0,-1
CCOC(=O)C1=C(CSc2nccn2C)NC(=O)NC1c1cc(C)ccc1C (configuration not stated),2,-14,16485*,u,-3
CC1=C(C(=O)N2CCOCC2)CC(CC(=O)NCc2cccc3ccccc23)C(=O)N1Cc1ccccc1 (configuration not stated),0,1,3669,0,4
CC(=O)Nc1ccc(NC(=O)CSc2nccn2Cc2ccccc2)cc1,-2,6,20023*,4,6
O=C(NCc1ccccc1)c1cc(C2COCCN2C(=O)CCc2ccccc2)on1 (configuration not stated),0,x,3644,0,-3

# Screening results from PubChem BioAssay.
